According to PubChem BioAssay (NCATS):
Values without a mark were called inactive. Records with an inconclusive call do not appear. A call without a number means that no potency is given here. The source made the active and inactive calls. Unless noted, calls follow the shape of the dose curve; as a rule, active = well fitted curve in the direction sought with a large enough effect; inconclusive = small, poorly fitted or top-dose-only effect, or another doubt; inactive = no such curve, though single readings can be large; an effect the other way counts as inactive or inconclusive.

How the values were obtained:
[1] = AP1 Signaling Pathway (AID 357; active = well fitted curve in either direction with a large enough effect, not every such curve was filed as active;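 also: ME-180 reporter cells stimulated with EGF at its EC50 level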); conditions: ME-180 AP-1-bla reporter, EGF-induced, beta-lactamase ratio, 5 h; at 7.69 µM (top of the series) unless noted
Procedure, shortened: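 Cells are seeded overnight, exposed to compound titrations and an EC50 level of EGF for 5 hours at 37 °C, then loaded with CCF4 dye for 2.5 hours. Beta-lactamase activity under the AP-1 element is read as a blue/green ratio.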

[2] = target: Cytochrome P450 1A2 (Homo sapiens) (UniProt P05177); test: p450-cyp1a2 (AID 410; calls by dose curve; also: potency is read from the fitted curve at half-maximal effect)
Chain of Cytochrome P450 1A2 (Homo sapiens) (P05177 whole entry, looked up): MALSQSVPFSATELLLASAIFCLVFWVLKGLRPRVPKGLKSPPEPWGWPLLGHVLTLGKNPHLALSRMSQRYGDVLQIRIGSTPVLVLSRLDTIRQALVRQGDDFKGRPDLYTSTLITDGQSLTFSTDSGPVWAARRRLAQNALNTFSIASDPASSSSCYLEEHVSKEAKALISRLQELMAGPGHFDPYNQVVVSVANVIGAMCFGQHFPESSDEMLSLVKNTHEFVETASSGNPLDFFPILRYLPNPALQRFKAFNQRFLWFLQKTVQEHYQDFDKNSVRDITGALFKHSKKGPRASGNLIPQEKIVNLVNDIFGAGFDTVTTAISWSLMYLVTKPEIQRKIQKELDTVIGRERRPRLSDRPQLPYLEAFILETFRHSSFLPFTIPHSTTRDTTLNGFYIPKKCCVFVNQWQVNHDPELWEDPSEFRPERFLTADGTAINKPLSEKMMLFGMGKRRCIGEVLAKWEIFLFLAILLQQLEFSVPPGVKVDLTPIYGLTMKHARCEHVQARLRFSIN
Procedure, shortened: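 20nM CYP1A2 with 100uM Luciferin-ME (at Km) in 100mM KPO4; compound preincubated 10 min, NADPH regeneration added, 60 min at room temperature. Luciferin quantified by luminescence after detection reagent; normalized to 57 uM furafylline.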

[3] = NFAT Signaling Pathway (AID 444; active = well fitted curve in either direction with a large enough effect, not every such curve was filed as active;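 also: carbachol stimulus at about its EC50 of 1 µM final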); conditions: Jurkat NFAT-bla M1, carbachol, beta-lactamase ratio, 5 h; at 7.69 µM (top of the series) unless noted
Procedure, shortened: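 Jurkat cells with NFAT-driven β-lactamase reporter and co-expressed M1 receptor, stimulated with carbachol (final 1 uM, ~EC50), compound titration, 5 h at 37 °C. CCF4 loaded 1 h at RT; 460/530 nm ratio gave %activity and AC50.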

[4] = Stat Signaling Pathway (AID 446; active = well fitted curve in either direction with a large enough effect, not every such curve was filed as active;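 also: ME-180 cervical cancer cells given 40 pM IL-6 alongside compound; SIE-controlled beta-lactamase reporter measured as 460/530 nm FRET emission ratio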); conditions: ME-180 SIE beta-lactamase reporter, IL-6 stimulated, 5 h; at 7.69 µM (top of the series) unless noted
Procedure, shortened: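 Reporter line: ME-180 cervical carcinoma, SIE-beta-lactamase. Treatment: compound with 40 pM IL-6, 5 hrs, 37 C, in low-serum OPTI-MEM with 10 mM HEPES pH 7.3. Detection: 460/530 nm fluorescence.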

[5] = target: Glucocorticoid receptor (Homo sapiens) (UniProt P04150); test: GR-GFP Redistribution (AID 450;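 active = compounds whose dose series gives a full or clear partial fitted curve of increased nuclear translocation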; also: potency is read from the fitted curve at half-maximal effect); conditions: U2OS GR-GFP nuclear translocation, laser cytometry, 2 h
Chain of Glucocorticoid receptor (Homo sapiens) (P04150 whole entry, looked up, the tested form may be a part): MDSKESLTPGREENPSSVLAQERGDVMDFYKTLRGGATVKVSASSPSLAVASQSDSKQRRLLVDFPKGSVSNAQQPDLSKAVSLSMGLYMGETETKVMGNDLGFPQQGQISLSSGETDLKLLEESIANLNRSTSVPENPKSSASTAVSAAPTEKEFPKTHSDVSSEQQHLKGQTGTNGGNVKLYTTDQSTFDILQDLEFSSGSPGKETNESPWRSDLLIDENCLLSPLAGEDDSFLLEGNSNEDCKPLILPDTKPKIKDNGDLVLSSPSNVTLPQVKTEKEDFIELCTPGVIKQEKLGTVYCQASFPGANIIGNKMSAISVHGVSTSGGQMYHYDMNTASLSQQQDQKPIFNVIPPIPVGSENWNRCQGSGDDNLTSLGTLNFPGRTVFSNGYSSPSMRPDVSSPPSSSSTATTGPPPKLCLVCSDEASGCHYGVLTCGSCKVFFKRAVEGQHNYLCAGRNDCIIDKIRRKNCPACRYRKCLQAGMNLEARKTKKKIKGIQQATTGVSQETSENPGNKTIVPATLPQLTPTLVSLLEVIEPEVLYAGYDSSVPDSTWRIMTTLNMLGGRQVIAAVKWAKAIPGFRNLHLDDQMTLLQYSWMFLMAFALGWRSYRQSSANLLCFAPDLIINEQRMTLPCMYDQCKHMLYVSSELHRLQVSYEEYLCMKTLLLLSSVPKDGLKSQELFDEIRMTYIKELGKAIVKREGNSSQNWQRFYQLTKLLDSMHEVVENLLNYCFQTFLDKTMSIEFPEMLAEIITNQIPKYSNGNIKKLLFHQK

[6] = target: Glucocorticoid receptor (Homo sapiens) (UniProt P04150); test: GR-EFC Redistribution (AID 451; calls by dose curve; also: potency is read from the fitted curve at half-maximal effect); conditions: CHO-K1 GR-EFC translocation, beta-gal luminescence, 2 h
Procedure, shortened: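 CHO-K1 cells expressing nuclear EA and GR-ED fragments of b-gal; compounds titrated up to 46 uM final, 2 h at 37 C. GR nuclear translocation read as complemented b-gal luminescence after 1 h RT detection.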

[7] = target: Mitogen-activated protein kinase 10 (Mus musculus) (UniProt Q61831); test: JNK3 AlphaScreen Assay (AID 530; active = well fitted curve in either direction with a large enough effect, not every such curve was filed as active;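 also: kinase came from lysate of stimulated human HepG2 cells; signal reports phosphorylation of biotinylated GST-cJun 1-79 at Ser73 with 10 µM ATP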)
Procedure, shortened: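 Pre-activated (IL-1β/TNFα) JNK3 in HepG2 lysates phosphorylates biotin-GST-cJun(1-79), 10 uM ATP; anti-phospho-cJun(Ser73) AlphaScreen read at room temperature, pH 7.6 Tris buffer. Compounds pre-incubated 15 min as titrations.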

[8] = target: 3',5'-cyclic-AMP phosphodiesterase 4B (Homo sapiens) (UniProt Q07343); test: qHTS Assay for Inhibitors of PDE-IV (AID 607; active = well fitted activation curve with a large enough effect in the main read-out, with a control signal flat, not every such curve was filed as active)
Chain of 3',5'-cyclic-AMP phosphodiesterase 4B (Homo sapiens) (Q07343 whole entry, looked up): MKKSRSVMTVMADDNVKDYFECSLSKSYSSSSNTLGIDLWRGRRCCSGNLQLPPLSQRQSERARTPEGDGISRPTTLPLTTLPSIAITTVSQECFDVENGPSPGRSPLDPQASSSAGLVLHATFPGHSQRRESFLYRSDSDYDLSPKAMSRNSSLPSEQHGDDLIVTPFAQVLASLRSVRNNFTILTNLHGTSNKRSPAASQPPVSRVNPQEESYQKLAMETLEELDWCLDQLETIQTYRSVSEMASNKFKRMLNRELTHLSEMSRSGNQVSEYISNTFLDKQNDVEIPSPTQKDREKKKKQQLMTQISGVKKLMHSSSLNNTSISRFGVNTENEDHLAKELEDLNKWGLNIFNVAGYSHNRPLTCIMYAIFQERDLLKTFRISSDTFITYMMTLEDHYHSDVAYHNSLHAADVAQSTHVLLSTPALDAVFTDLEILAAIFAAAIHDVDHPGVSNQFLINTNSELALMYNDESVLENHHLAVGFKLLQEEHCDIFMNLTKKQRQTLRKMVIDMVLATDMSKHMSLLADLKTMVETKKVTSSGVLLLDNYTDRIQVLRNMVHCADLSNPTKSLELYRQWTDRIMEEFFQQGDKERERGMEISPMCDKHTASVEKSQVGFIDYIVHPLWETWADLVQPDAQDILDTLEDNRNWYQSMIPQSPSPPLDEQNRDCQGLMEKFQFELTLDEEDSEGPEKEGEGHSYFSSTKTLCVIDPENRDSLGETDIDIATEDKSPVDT
Procedure, shortened: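 Cell-based read-out of cAMP via a modified cyclic nucleotide-gated channel and membrane potential dye (535/590 nm) in HEK293 cells expressing PDE4 endogenously. Compounds tested up to 22.9 uM final; 100 uM RO 20-1724 reference.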

[9] = target: Guanine nucleotide-binding protein G(i) subunit alpha-1 (Homo sapiens) (UniProt P63096); test: qHTS Assay for Inhibitors of RGS12 GoLoco Motif Activity (Green Fluorophore) (AID 879);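 also: negative values mean loss of peptide binding seen as reduced polarization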
Chain of Guanine nucleotide-binding protein G(i) subunit alpha-1 (Homo sapiens) (P63096 whole entry, looked up): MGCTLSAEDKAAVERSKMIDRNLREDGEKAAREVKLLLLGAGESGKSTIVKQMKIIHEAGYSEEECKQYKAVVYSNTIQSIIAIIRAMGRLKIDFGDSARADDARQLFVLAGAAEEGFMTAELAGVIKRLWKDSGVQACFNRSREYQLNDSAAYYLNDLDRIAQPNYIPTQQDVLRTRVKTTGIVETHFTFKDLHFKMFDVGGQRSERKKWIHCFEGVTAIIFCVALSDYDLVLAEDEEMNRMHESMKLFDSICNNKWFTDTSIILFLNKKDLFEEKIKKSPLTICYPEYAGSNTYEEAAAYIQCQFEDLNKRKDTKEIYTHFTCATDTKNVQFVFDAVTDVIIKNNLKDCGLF
Procedure, shortened: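 Fluorescence polarization assay: 50 nM Gαi1 with 10 nM FITC-labeled RGS12 GoLoco peptide in 10 mM Tris pH 7.5, 150 mM NaCl, 0.1 mM GDP, 0.05% NP40, 10 min at room temperature with compound.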

[10] = qHTS Assay for Identification of Small Molecule Agonists for Thrombopoietin (TPO) Signaling Pathway (AID 917)
Procedure, shortened: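 Murine Ba/F3 cells stably expressing human TPO receptor and a Glycoprotein IIb promoter–luciferase reporter were IL-3-starved overnight, then treated with compounds plus TPO (26 pM final, its EC50) for 24 hrs at 37 C; luminescence was read.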

[11] = target: Muscarinic acetylcholine receptor M1 (Rattus norvegicus) (UniProt P08482); test: qHTS Assay for Antagonists of Acetylcholine Muscarinic M1 Receptor: Measurement of IP-One Response (AID 944); also: nearly all actives have a fitted effect of over 75% in size
Chain of Muscarinic acetylcholine receptor M1 (Rattus norvegicus) (P08482 whole entry, looked up): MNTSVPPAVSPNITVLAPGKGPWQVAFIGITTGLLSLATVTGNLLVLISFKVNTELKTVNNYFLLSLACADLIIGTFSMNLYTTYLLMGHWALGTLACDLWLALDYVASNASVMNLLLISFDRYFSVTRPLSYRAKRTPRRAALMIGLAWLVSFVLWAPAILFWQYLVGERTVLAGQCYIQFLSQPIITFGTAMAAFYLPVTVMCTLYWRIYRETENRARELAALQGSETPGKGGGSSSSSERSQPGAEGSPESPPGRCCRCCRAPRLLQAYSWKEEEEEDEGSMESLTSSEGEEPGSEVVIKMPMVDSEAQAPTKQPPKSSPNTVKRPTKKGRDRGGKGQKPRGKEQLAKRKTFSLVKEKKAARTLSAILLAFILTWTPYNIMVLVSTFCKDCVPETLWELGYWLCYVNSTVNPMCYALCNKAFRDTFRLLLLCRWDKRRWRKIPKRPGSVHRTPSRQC
Procedure, shortened: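 CHO cells stably expressing rat M1, pretreated 10 min with compound, then stimulated 30 min with carbachol at EC80 (200 nM) in LiCl-containing buffer pH 7.4; IP1 accumulation read by HTRF competition (665/620 nm).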

[12] = target: Pyruvate kinase (Leishmania mexicana) (UniProt Q27686); test: qHTS Validation Assay for Inhibitors of Leishmania Mexicana Pyruvate Kinase (AID 945)
Chain of Pyruvate kinase (Leishmania mexicana) (Q27686 2-499 E452W): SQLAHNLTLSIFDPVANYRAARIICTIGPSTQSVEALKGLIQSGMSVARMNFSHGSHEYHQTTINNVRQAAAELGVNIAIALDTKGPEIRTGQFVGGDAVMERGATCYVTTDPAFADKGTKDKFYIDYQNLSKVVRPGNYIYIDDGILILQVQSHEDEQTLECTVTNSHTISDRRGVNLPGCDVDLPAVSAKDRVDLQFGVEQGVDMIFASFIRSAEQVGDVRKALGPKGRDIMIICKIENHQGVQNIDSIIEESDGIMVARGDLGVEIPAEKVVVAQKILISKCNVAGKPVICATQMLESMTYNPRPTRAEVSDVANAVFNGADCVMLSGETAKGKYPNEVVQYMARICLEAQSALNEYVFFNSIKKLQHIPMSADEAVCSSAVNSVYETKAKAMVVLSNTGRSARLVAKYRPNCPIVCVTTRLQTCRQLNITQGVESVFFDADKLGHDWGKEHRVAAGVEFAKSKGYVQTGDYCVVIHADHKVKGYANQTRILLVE
Procedure, shortened: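 The enzyme is a highly purified E451W mutant of LmPYK used at 0.2 nM. It converts 0.5 mM PEP and 0.1 mM ADP over 1 h at room temperature; product ATP is quantified by luciferase luminescence relative to DMSO controls.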

[13] = target: Pyruvate kinase PKM (Homo sapiens) (UniProt P14618); test: qHTS Assay for Activators of Human Muscle Pyruvate Kinase (AID 954; active = well fitted curve in the direction sought with a large enough effect, not every such curve was filed as active)
Chain of Pyruvate kinase PKM (Homo sapiens) (P14618 whole entry, looked up): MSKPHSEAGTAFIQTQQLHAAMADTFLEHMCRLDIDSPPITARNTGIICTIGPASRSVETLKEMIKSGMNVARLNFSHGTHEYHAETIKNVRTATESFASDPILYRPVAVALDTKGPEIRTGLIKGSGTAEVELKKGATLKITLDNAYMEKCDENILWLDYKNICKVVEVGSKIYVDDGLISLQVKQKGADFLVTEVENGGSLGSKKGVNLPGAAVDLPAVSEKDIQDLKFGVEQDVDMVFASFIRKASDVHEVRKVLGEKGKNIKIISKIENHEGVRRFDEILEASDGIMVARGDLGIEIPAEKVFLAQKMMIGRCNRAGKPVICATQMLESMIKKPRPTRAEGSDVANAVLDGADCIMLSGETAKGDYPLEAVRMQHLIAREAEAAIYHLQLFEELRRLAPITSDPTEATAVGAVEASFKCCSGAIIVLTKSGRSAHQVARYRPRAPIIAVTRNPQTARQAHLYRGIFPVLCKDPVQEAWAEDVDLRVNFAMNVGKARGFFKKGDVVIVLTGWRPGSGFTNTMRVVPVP
Procedure, shortened: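 Human PKM2 activity is measured as ATP generation, detected by luciferase-coupled luminescence. The enzyme (0.1 nM) acts on 0.5 mM PEP and 0.1 mM ADP for 1 h at ambient temperature; data are normalized to uninhibited and full-inhibition wells.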

[14] = target: Alpha-galactosidase A (Homo sapiens) (UniProt P06280); test: Counterscreen for Glucocerebrosidase Inhibitors: qHTS Assay for Human alpha-Galactosidase at pH 4.5 (AID 992)
Chain of Alpha-galactosidase A (Homo sapiens) (P06280 whole entry, looked up): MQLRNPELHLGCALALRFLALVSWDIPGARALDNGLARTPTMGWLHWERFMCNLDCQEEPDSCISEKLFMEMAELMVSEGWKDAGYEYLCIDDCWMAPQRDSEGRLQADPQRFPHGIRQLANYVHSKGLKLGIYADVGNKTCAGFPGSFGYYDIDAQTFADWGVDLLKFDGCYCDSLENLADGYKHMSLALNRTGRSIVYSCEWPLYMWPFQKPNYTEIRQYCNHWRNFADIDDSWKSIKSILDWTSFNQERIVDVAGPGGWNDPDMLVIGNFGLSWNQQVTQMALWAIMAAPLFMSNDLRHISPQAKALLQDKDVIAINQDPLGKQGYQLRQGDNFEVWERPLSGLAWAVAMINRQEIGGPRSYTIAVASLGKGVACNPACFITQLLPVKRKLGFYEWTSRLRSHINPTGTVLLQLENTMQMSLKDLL
Procedure, shortened: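 Quantitative HTS: compounds tested from 0.7 nM up to 77 uM against 2 nM enzyme with 80 uM 4-MU alpha-D-galactopyranoside. The 20 min room-temperature reaction is stopped with 1M NaOH/1M glycine, pH 10.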

[15] = target: alpha-glucosidase (Oryza sativa, rice) (UniProt Q653V4); test: Counterscreen for Glucocerebrosidase Inhibitors: qHTS Assay for Rice alpha-Glucosidase at pH 5.0 (AID 997); also: potency is read from the fitted curve at half-maximal effect
Procedure, shortened: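 Rice alpha-glucosidase (4 nM final) with 400 uM 4-methylumbelliferyl-alpha-D-glucopyranoside in citrate buffer pH 5.0, 20 min at room temperature, stopped at pH 10; fluorescence 365/440 nm, compounds 0.7 nM–77 uM, AC50 from Hill fits.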

[16] = target: Muscarinic acetylcholine receptor M1 (Rattus norvegicus) (UniProt P08482); test: qHTS Assay for Antagonists of Acetylcholine Muscarinic M1 Receptor: Kinetic Measurement of Intracellular Calcium Response (AID 943); also: nearly all actives have a fitted effect of over 75% in size
Procedure, shortened: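 CHO cells expressing rat M1 receptor, Fluo-4 loaded, preincubated 10 min with compound, then stimulated with EC80 carbachol (100 nM final). Kinetic calcium fluorescence over 4 min; response taken as peak over basal signal.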

[17] = target: Cytochrome P450 2C19 (Homo sapiens) (UniProt P33261); test: qHTS Assay for Inhibitors and Substrates of Cytochrome P450 2C19 (AID 899); also: nearly all actives have a fitted effect of over 60% in size; also: potency is read from the fitted curve at half-maximal effect
Chain of Cytochrome P450 2C19 (Homo sapiens) (P33261 whole entry, looked up): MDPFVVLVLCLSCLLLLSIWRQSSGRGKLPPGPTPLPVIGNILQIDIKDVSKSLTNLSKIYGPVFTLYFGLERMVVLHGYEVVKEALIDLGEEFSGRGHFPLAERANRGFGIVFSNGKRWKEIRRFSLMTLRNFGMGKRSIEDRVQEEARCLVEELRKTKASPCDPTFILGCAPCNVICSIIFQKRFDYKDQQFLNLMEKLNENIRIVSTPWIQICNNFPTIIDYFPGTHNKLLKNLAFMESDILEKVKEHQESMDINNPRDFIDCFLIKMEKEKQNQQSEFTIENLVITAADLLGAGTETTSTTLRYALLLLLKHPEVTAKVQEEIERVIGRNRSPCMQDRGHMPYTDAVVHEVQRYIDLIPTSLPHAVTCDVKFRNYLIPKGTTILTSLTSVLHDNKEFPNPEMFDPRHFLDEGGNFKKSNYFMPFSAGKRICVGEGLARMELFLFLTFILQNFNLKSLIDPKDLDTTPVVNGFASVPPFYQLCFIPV
Procedure, shortened: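 Signal comes from luciferase acting on luciferin released by CYP2C19-mediated hydroxylation of Luciferin-H EGE, 10uM (KM). Assay mix: 5nM enzyme, 50mM KPO4; 60 min at 37C with NADPH regeneration. Data normalized against 57uM ketoconazole.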

Row | SMILES | activity change, negative = inhibition [1] | Potency [2] | activity change, negative = inhibition [3] | activity, negative = inhibition [4] | Potency [5] | Potency [6] | Potency [7] | Potency [8] | outcome [9] | outcome [10] | Potency [11] | outcome [12] | outcome [13] | outcome [14] | Potency [15] | Potency [16] | Potency [17]
1 | NCC[C@H]1CCC[C@H](CCN)N1 | 2.44% [at 38 µM] | inactive | 2.27% [at 38 µM] | -5.59% [at 38 µM] | > 46 µM | > 46 µM | inactive | inactive | inactive | inactive | inactive | inactive | inactive | inactive | inactive | – | –
2 | OC[C@@H]1NC[C@@H](O)[C@@H](O)[C@H]1O | 0.931% [at 38 µM] | inactive | 1.96% [at 38 µM] | -28.2% [at 38 µM] | > 46 µM | > 46 µM | inactive | inactive | inactive | inactive | inactive | inactive | inactive | inactive | 0.0794 µM (active) | inactive | –
3 | Nc1nc(Nc2ccccc2)nc2c1ncn2[C@@H]1O[C@@H](CO)[C@H](O)[C@@H]1O | -5.61% [at 38 µM] | 31.6 µM (active) | -0.881% [at 38 µM] | 0.406% [at 38 µM] | > 46 µM | > 46 µM | inactive | inactive | inactive | – | inactive | inactive | inactive | inactive | inactive | inactive | –
4 | O=c1[nH]c2[nH]c(=S)[nH]c(=S)c2[nH]1 | -13.3% | 3.98 µM (active) | -1.66% | 15.5% | > 46 µM | > 9.22 µM | inactive | inactive | – | – | – | – | – | – | – | – | 0.631 µM (active)
5 | O=C(O)CCC(=O)N1CCC[C@H]1C(=O)O | 14% [at 38 µM] | inactive | 7.11% [at 38 µM] | -28.5% [at 38 µM] | > 46 µM | > 46 µM | inactive | inactive | inactive | inactive | inactive | inactive | inactive | inactive | inactive | – | inactive
6 | Nc1ccc(CCNc2ncnc3c2ncn3[C@@H]2O[C@@H](CO)[C@H](O)[C@@H]2O)cc1 | -2.21% [at 38 µM] | inactive | 3.61% [at 38 µM] | 17.4% [at 38 µM] | > 46 µM | > 46 µM | inactive | inactive | inactive | inactive | – | inactive | inactive | inactive | inactive | inactive | –
7 | CNc1ncnc2c1ncn2[C@@H]1O[C@@H](CO)[C@H](O)[C@@H]1O | -19.9% [at 38 µM] | inactive | 0.83% [at 38 µM] | -6.86% [at 38 µM] | > 46 µM | > 46 µM | inactive | inactive | inactive | – | – | inactive | inactive | inactive | inactive | – | –
8 | O=C(O)CC[C@@H](NC(=O)c1ccccc1C(=O)O)C(=O)O | 10.1% [at 38 µM] | inactive | 6.53% [at 38 µM] | -11.8% [at 38 µM] | > 46 µM | > 46 µM | inactive | inactive | inactive | inactive | inactive | inactive | inactive | inactive | inactive | – | –
